Bioassay records from PubChem BioAssay.
Hits are enriched below; roughly 3% of the tested compounds scored in any of these assays.
SENP7 inh – SENP7 protease inhibitors, primary screen, biochemical, luminescence, uHTS; Sentrin-specific protease 7 (Homo sapiens), Q9BQF6; recombinant SENP7, Z-RLRGG-aminoluciferin luminescence, 40 min; inhibition, % at 5 µM; 330,000 tested, 1.5% active; AID 434973, 2010;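 active = inhibition above about 50% at the single test dose, limit read from the data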;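 also: plate controls were DMSO with enzyme for no effect and no enzyme buffer wells for full effect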
Target sequence (Q9BQF6 706-1050 limits assumed): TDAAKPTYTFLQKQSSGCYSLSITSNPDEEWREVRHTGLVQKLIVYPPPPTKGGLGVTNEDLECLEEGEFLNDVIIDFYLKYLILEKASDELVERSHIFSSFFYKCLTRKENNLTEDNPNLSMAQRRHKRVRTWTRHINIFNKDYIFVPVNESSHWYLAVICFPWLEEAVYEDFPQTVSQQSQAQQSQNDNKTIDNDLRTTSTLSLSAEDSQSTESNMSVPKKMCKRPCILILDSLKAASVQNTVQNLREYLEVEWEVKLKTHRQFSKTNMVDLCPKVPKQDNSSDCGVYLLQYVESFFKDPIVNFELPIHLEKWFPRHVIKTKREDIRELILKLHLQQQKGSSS
PPC-1+TRAIL kill – compounds killing PPC-1 cancer cells with TRAIL present, primary screen, TRAIL potentiator project, ATPLite luminescence, uHTS | PPC-1 cells + TRAIL, ATPLite viability luminescence | cell killing (% activity), % at 4 µM or 5 µM | 220,000 tested, 0.41% active;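 active = cell killing above 50% in the first pass at 4 µM, then a duplicate retest at 5 µM averaging 50% or more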;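 also: plate controls were cells with TRAIL plus DMSO for no effect and medium-only wells lacking cells for full effect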
C8 TRAIL sens – viability loss with TRAIL in NB7+C8 cells, primary screen, TRAIL sensitizer project, cell-based, ATPlite luminescence; inhibition (viability loss, TRAIL sensitization), % at 10 µM; 360,000 tested, 1% active;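 active = compounds causing at least 50% loss of cell viability in the single-dose screen, relative to plate controls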
SENP8 block-1 – SENP8 protease inhibitors, primary screen, biochemical, luminescence; 330,000 tested, 1.2% active; inhibition, % at 10 µM; Sentrin-specific protease 8 (Homo sapiens), Q96LD8; AID 2540, 2010; purified SENP8, Z-RLRGG-aminoluciferin cleavage; in the data active = inhibition above about 50%
Target sequence (Q96LD8 whole entry, looked up): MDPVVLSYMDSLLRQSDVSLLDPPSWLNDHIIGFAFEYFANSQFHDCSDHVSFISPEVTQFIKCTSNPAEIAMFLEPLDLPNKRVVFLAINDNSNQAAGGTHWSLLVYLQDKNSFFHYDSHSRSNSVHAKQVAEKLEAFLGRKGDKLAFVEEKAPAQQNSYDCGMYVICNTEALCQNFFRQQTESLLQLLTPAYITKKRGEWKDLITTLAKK
SENP8 block-2 – human SENP8 protease inhibitors, primary screen, biochemical, fluorescence, Nedd8 protein substrate, uHTS. inhibition, % at 20 µM. 360,000 tested, 0.64% active. recombinant SENP8. AID 602440, 2012. Sentrin-specific protease 8 (Homo sapiens), Q96LD8; in the data active = inhibition mostly above about 40%, no sharp cut-off; inactive = mostly below about 27%
SENP6 inh – SENP6 protease inhibitors, primary screen, biochemical, luminescence, uHTS; Recombinant SENP6 catalytic domain, aminoluciferin luminescence; 330,000 tested, 1.8% active; Sentrin-specific protease 6 (Homo sapiens), Q9GZR1; AID 2599, 2010; inhibition, % at 10 µM;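 active = inhibition above about 50% at the single tested dose, limit read from the data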;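 also: plate controls were DMSO wells with enzyme for no effect and DMSO wells lacking enzyme for full effect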
SENP8 conf – SENP8 protease inhibitors, retest, confirmation, biochemical, luminescence, single concentration; shares compounds with SENP7 inh; Recombinant SENP8, Z-RLRGG-aminoluciferin luminescence, 60 min; inhibition, % at 12.5 µM; 6,200 tested, 40% active; AID 488912, 2010;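 active = mean inhibition across replicates above about 50%, limit read from the data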
SENP6 conf – SENP6 protease inhibitors, confirmation, biochemical, luminescence, single concentration | shares compounds with SENP7 inh | recombinant SENP6, Z-RLRGG-aminoluciferin luminescence | inhibition, % at 12.5 µM | 6,200 tested, 58% active
SENP7 conf – SENP7 protease inhibitors, retest, confirmation, biochemical, luminescence, single concentration; shares compounds with SENP7 inh; AID 488917, 2010; 6,200 tested, 69% active; inhibition, % at 12.5 µM; recombinant SENP7, Z-RLRGG-aminoluciferin luminescence, 40 min
Casp3 SENP sel – caspase-3 protease inhibitors, confirmation, selectivity assay for SENP inhibitor project, biochemical, single concentration. shares compounds with SENP7 inh. purified caspase-3, Z-DEVD-aminoluciferin luminescence, 60 min. inhibition, % at 12.5 µM. 6,200 tested, 60% active. AID 488918, 2010;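 active = mean inhibition above about 50%, limit read from the data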;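 also: plate controls were enzyme with DMSO for no effect and wells without caspase-3 for full effect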
SENP luc ctr – interferes with luciferase luminescence in SENP counter-screen | shares compounds with SENP7 inh | Pre-incubated SENP8/Z-RLRGG-aminoluciferin, luciferase luminescence interference | inhibition, % at 12.5 µM | 6,200 tested, 39% active;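 active = mean inhibition above about 50% when retested at one dose, limit read from the data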;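 also: plate controls were DMSO wells with completed reaction for no effect and substrate without enzyme for full effect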
An asterisk follows results filed as active.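 The calls were made as follows, unless noted: active = mean inhibition above about 50% in the one-dose retest (limit read from the data); inactive = the rest.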

Screening Cc1ccc(C(=O)Nc2cccc3cccnc23)cc1C returned SENP7 inh 63*, C8 TRAIL sens -2, SENP8 block-1 51*, SENP8 block-2 -7, SENP6 inh 69*, SENP8 conf 43, SENP6 conf 63*, SENP7 conf 86*, Casp3 SENP sel 43 and SENP luc ctr 40.
`CCN(CC)S(=O)(=O)c1ccc(C)c(NC(=O)COC(=O)C=C(C)C)c1` gave SENP7 inh 6, PPC-1+TRAIL kill 14, C8 TRAIL sens 1, SENP8 block-1 -5, SENP8 block-2 27, SENP6 inh 56*, SENP8 conf -6, SENP6 conf -9, SENP7 conf -3, Casp3 SENP sel 6 and SENP luc ctr 3.
`Cc1ncoc1C(=O)Nc1ncc([N+](=O)[O-])s1` gave SENP7 inh 97*, PPC-1+TRAIL kill 5, C8 TRAIL sens 3, SENP8 block-1 93*, SENP8 block-2 21, SENP6 inh 95*, SENP8 conf 99*, SENP6 conf 100*, SENP7 conf 103*, Casp3 SENP sel 99* and SENP luc ctr 98*.
For COc1ccccc1N1CCN(/N=C/C=C/c2ccccc2[N+](=O)[O-])CC1 the results were SENP7 inh -2, PPC-1+TRAIL kill 10, C8 TRAIL sens 2, SENP8 block-1 -5, SENP8 block-2 15 and SENP6 inh 7.
Screening O=C(O)/C=C/c1ccc(S(=O)(=O)Nc2ccc(C(=O)NCC(=O)O)cc2)cc1 returned SENP7 inh -4, PPC-1+TRAIL kill -1, C8 TRAIL sens -1, SENP8 block-1 4, SENP8 block-2 7 and SENP6 inh 15.
O=C1CC(c2ccc3c(c2)OCCO3)Oc2ccccc21 (centres undefined) was read as SENP7 inh 9, C8 TRAIL sens 2, SENP8 block-1 0, SENP8 block-2 2 and SENP6 inh 7.
Screening Cc1cccc(C)c1NC(=O)C(c1cc2ccccc2o1)N1CCN(C)CC1 (centres undefined) returned C8 TRAIL sens -4 and SENP8 block-2 21.
`Cc1ccccc1NC(=O)CSc1nnc(CNC(=O)c2ccc3c(c2)OCO3)n1C` gave SENP7 inh -10, C8 TRAIL sens 7, SENP8 block-1 -4, SENP8 block-2 4 and SENP6 inh -35.
Nc1ccc2oc(-c3ccc4nc[nH]c4c3)nc2c1 was read as SENP7 inh 58*, PPC-1+TRAIL kill 31, C8 TRAIL sens 57*, SENP8 block-1 30, SENP8 block-2 -321, SENP6 inh 67*, SENP8 conf 54*, SENP6 conf 55*, SENP7 conf 86*, Casp3 SENP sel 80* and SENP luc ctr 50*.
`Cc1ccc(C)c(NC(=O)c2cc3ccccc3o2)c1` gave SENP7 inh 53*, C8 TRAIL sens 22, SENP8 block-1 26, SENP8 block-2 11, SENP6 inh 40, SENP8 conf 52*, SENP6 conf 49, SENP7 conf 78*, Casp3 SENP sel 58* and SENP luc ctr 31.
Screening CCn1c(COc2ccccc2C)nc2ccccc21 returned SENP7 inh 47, PPC-1+TRAIL kill 21, C8 TRAIL sens 15, SENP8 block-1 58*, SENP8 block-2 18, SENP6 inh 75*, SENP8 conf 41, SENP6 conf 40, SENP7 conf 78*, Casp3 SENP sel 53* and SENP luc ctr 29.
For O=C1CC(c2ccc(O)c(O)c2)Oc2cc(O)cc(O)c21 (centres undefined) the results were SENP7 inh 1, PPC-1+TRAIL kill 16, C8 TRAIL sens -2, SENP8 block-1 2, SENP8 block-2 -13 and SENP6 inh -2.
`Cc1nnc2sc(-c3cccc(F)c3)nn2c1=O` gave SENP7 inh 1, C8 TRAIL sens -1, SENP8 block-1 70*, SENP8 block-2 16, SENP6 inh 47, SENP8 conf 50*, SENP6 conf 63*, SENP7 conf 21, Casp3 SENP sel 58* and SENP luc ctr -8.
COC(=O)C1=C(C)NC(C)=C(C(=O)OC)C1c1ccc2ccccc2n1 was read as SENP7 inh -5, PPC-1+TRAIL kill 29, C8 TRAIL sens 1, SENP8 block-1 -9, SENP8 block-2 -484 and SENP6 inh -8.
For CCOc1ccccc1-c1cc(C(=O)N/N=C/c2cccnc2)c2ccccc2n1 the results were SENP7 inh 3, C8 TRAIL sens 11, SENP8 block-1 6, SENP8 block-2 -168 and SENP6 inh 12.
For O=C(CNS(=O)(=O)/C=C/c1ccccc1)OC1CCOC1=O (centres undefined) the results were SENP7 inh -6, PPC-1+TRAIL kill -2, C8 TRAIL sens 0, SENP8 block-1 -5, SENP8 block-2 9 and SENP6 inh -12.
CC1=NN(C(N)=S)C(=O)C1N=Nc1c(Cl)cc([N+](=O)[O-])cc1Cl (centres undefined) was read as SENP7 inh 82*, C8 TRAIL sens 15, SENP8 block-1 95*, SENP8 block-2 47*, SENP6 inh 98*, SENP8 conf 96*, SENP6 conf 96*, SENP7 conf 101*, Casp3 SENP sel 95* and SENP luc ctr 65*.
For Cc1ccc(O)c(NC(=O)c2ccc3c(c2)C(=O)N(Cc2cccnc2)C3=O)c1 the results were SENP7 inh 86*, C8 TRAIL sens -15, SENP8 block-1 39, SENP8 block-2 8, SENP6 inh 47, SENP8 conf 0, SENP6 conf 14, SENP7 conf 32, Casp3 SENP sel 18 and SENP luc ctr -1.
